Source: PubChem BioAssay (Broad Institute)
aSyn 5UTR act – Activators via SNCA 5'UTR binding, MLPCN | AID 1814 | alpha-synuclein 5'UTR reporter, activators screen | 300,000 tested, 7.1% active | activity score, % (tested at 7.5 µM), hits read low; in the data active means activity score below about -60%
* marks the source's active call; other numbers are inactive results. These entries were drawn from the full list.

SMILES | aSyn 5UTR act
COc1ccc(-n2ncc3c(N4CCN(Cc5ccccc5)CC4)ncnc32)cc1 | -115*
O=C(NC(=S)Nc1nc(-c2ccccc2)cs1)c1ccco1 | -77*
Oc1cccc(Nc2c3ccccc3nc3ccccc23)c1 | -81*
CCN(CC)S(=O)(=O)c1cc(NC(=O)Cn2ncc(Cl)c(Cl)c2=O)ccc1C | -99*
O=c1c(-c2cnn(-c3ccccc3)c2)coc2cc(O)ccc12 | -156*
CCOC(=O)c1c(C)oc2c1c1c(c3ccccc32)OCN(Cc2ccccn2)C1 | -102*
COc1cc2nc(N3CCN(c4cc(C)ccc4C)CC3)nc(N)c2cc1OC | 95
O=C(O)c1ccc(N/N=C/c2cn(Cc3ccc(F)cc3)c3ccccc23)cc1 | -69*
CN(C)CCN(C(=O)c1ccc(S(=O)(=O)N(C)c2ccccc2)cc1)c1nc2cc3c(cc2s1)OCCO3 | -64*
O=C(Nc1ccc(F)cc1)c1sc(Cl)nc1-c1ccccc1 | -73*
Cn1cc(/C=C2\SC(=O)N(c3ccccc3)C2=O)c2ccccc21 | -217*
CC(=O)Oc1cc(OC(C)=O)c2c(=O)c(-c3ccc4c(c3)OCCCO4)c(C)oc2c1 | -88*
N#Cc1c(N)n(C2CCCCC2)c2nc3ccccc3nc12 | 62
CCC(=O)Nc1nnc(-c2cccs2)s1 | -68*
COC(=O)c1ccc(Nc2nc(C)cc(C)n2)cc1 | -83*
Cc1occc1-c1nc(-c2ccncc2)no1 | -77*
CN(C)CCNc1nc2sc3c(c2c(=O)n1CCc1ccccc1)CCCCC3 | -87*
Cc1ccc(OCc2cc(C(=O)N3CCN(C4CCCCC4)CC3)no2)cc1C | -62*
COCCNc1oc(-c2ccc(C)cc2)nc1C#N | -107*
C/C(Cn1nnc([N+](=O)[O-])n1)=N\NC(=O)c1ccccc1 | -73*
Brc1ccc(-c2csc(N3CCOCC3)n2)cc1 | -132*
CC(C)(C)c1ccc(C(=O)c2c[nH]c(C(=O)O)c2)cc1 | -102*
Cc1ccc(C(=O)NCCOc2cccc(C)c2)cc1 | -111*
Cc1ccsc1C(=O)N/N=C/C=C/c1ccccc1[N+](=O)[O-] | -138*
O=[N+]([O-])c1ccccc1-c1nc(-c2ccc(Br)o2)no1 | -266*
SMILES | aSyn 5UTR act
Cc1ccc(NC(=O)/C=C/c2ccc3c(c2)OCO3)nc1 | -109*
Cc1cc(-c2nc3cccnc3s2)ccc1NS(=O)(=O)c1cccs1 | -167*
COc1cccc2[nH]c(=O)c(-c3ccccc3)cc12 | -136*
CN(C)C=Nc1ccc2nn(-c3ccccc3)nc2c1 | -211*
O=C(Nc1nc2c(Cl)ccc(Cl)c2s1)c1ccco1 | -184*
Cc1cccnc1NC(=O)c1cc2ccccc2oc1=O | -200*
O=C(NCCC1CCCCN1S(=O)(=O)c1cccs1)C(=O)Nc1ccc(F)cc1 (stereo unspecified) | -87*
COc1ccc(/C=C/C(=O)Nc2ccccc2C(=O)NCC(c2ccc(OC)cc2)N(C)C)cc1 (stereo unspecified) | -80*
O=C(CSc1nnc(-c2cccnc2)o1)Nc1cccc(F)c1 | -86*
CC(=O)N(C1=C(Cl)C(=O)c2ccccc2C1=O)C1CCCCC1 | 58
CCN1CCN(Cc2ccc(NC(=O)c3ccc(C)c(NC(=O)N4CCNC4=O)c3)cc2C(F)(F)F)CC1 | 60
CCCC(=O)c1ccc(N2CCC(C)CC2)c(F)c1 | -83*
COc1ccc(CCCC(=O)N/N=C/c2cccc(OC)c2O)cc1C | 74
Cc1ccc(C(=O)N/N=C/C2=Cc3ccccc3OC2C)cc1 (stereo unspecified) | -71*
CN(C)CCCN(C(=O)CCc1ccccc1)c1nc2ccc(F)cc2s1 | -70*
c1cncc(Nc2nc(-c3cccs3)cs2)c1 | -218*
CN(C)/C=N/C(=S)Nc1ccc(Cl)c(Cl)c1 | -66*
COc1ccc(/C=C/C(=O)NC(=S)N2CCN(c3ccccn3)CC2)cc1 | -122*
O=[N+]([O-])c1cc(Cl)cc(/C=N/Nc2nc3ccccc3s2)c1O | -78*
O=C(Nc1ccccc1)OCCOc1ccccc1 | -143*
COc1ccc(-c2nc(-c3ccc(Br)cc3)no2)c(OC)c1 | -105*
O=C(Nc1ccc(-c2cn3ccsc3n2)cc1)C1CC1 | -159*
O=C(Oc1ccccc1C(=O)Nc1ccccc1)c1ccc(Br)c([N+](=O)[O-])c1 | -121*
CC(C)(C)NC(=S)Nc1ccc(Nc2ccccc2)cc1 | -115*
C=CCNc1nc(-c2ccc(O)c(C(N)=O)c2)cs1 | -78*
SMILES | aSyn 5UTR act
Cc1nn(CCOc2ccccc2)c(=O)n1-c1c(F)cccc1F | -108*
Cn1cc([N+](=O)[O-])c(C(=O)Nc2sc3c(c2C#N)CCC3)n1 | 64
Cc1ccc(C(=O)Nc2ccc3ccccc3c2)cc1 | 66
Nc1ccn([C@@H]2O[C@H](CO)[C@@H](O)[C@@H]2O)c(=O)n1 | 81
Cc1ccc(Nc2nc(N)nc(CSCCO)n2)cc1 | -112*
c1coc(CNc2nc(-c3cccs3)cs2)c1 | 107
CC(C)N=C1NN=C(c2cccs2)CS1 | -100*
CC(=O)c1cc2c(cc1NC(=O)CSc1nc3ccccc3o1)OCO2 | -154*
CC(C)c1cc(C(=O)Nc2cccc(C(F)(F)F)c2)no1 | -102*
O=c1c2ccccc2sc2ccc(Cl)cc12 | -106*
O=C(NC1CC1)c1ccc2c(Cl)c3c(nc2c1)CCCC3 | -87*
CCn1c(/C=C/c2ccccc2)nc2ccccc21 | -157*
Fc1ccc(-c2csc(N3CCOCC3)n2)cc1 | -129*
CC1CCCCN1C(=O)CSc1nc2ccsc2c(=O)n1Cc1ccccn1 (stereo unspecified) | -120*
Cc1ccc(C(=O)NC2CCCCC2)cc1 | -94*
Cc1oc2c(c1C(=O)c1ccccc1)C(=O)C(=O)c1ccccc1-2 | 127
CC(C)(C)C(=O)Oc1ccc2cc(-c3ccc4ccccc4n3)c(=O)oc2c1 | -157*
COc1cc2ccccc2cc1C(=O)Nc1cc(C)ccn1 | -94*
CCOC(=O)c1cc2c(C)n(-c3ccc(C)cc3)c(C)c2ccc1=O | -64*
CCOC(=O)c1ccc(Nc2nc(C)cc(C)n2)cc1 | -104*
OCCOc1ccc(C2=NCCO2)cc1 | -72*
Cc1ccc(N=Nc2c(O)n(CN3CCOCC3)c3ccccc23)cc1 | -116*
O=C1NC(c2ccccc2)=N/C1=C/c1ccco1 | -270*
Cc1ccc(-n2nc3ccc(NC(=O)C(C)C)cc3n2)cc1 | -137*
CCOc1ccc(N/C=C\C(=O)c2ccc3c(c2)OCO3)cc1 | -89*
SMILES | aSyn 5UTR act
Cc1cccc(NC(=S)c2nc3ccccc3s2)c1 | -100*
N#Cc1ccccc1CSc1nc2ccc(NC(=O)c3ccccc3C(=O)O)cc2s1 | -87*
CC(C)c1ccc(NC(=S)NC2CCCCCC2)cc1 | -185*
CC(C)(C)C(=O)Nc1ccc(-c2csnn2)cc1 | -74*
COc1ccc2o/c(=N/NC(=O)c3cccs3)c(C(N)=O)cc2c1 | -157*
C/C(=N\NC(=O)c1ccn(C)n1)c1cccc(NC(=O)c2ccc(C)s2)c1 | -101*
CC(C)(C)S(=O)(=O)c1cnc2c(-c3ccc(Cl)cc3)cnn2c1N | -78*
Cc1ccc(/C=C/C2=NN(C)C(=O)CC2)cc1 | -104*
O=C(CN1C(=O)CCC1=O)Nc1nc(-c2ccc(Cl)s2)cs1 | -64*
CC(=O)c1cc2c(=O)c3cc(C)ccc3oc2nc1C | -184*
COc1cccc(C(=O)Nc2cccc(C(C)=O)c2)c1 | -114*
CCN1CCCC1CNC(=O)c1cc(COc2ccc(C)c(C)c2)on1 (stereo unspecified) | -63*
Cn1c(SCC(=O)NCC2CCCO2)ncc(C(=O)Nc2ccc(Cl)cc2)c1=O (stereo unspecified) | -72*
O=C(Nc1ccc(Cl)cc1)Nc1cccnc1 | -66*
O=C(Nc1ccc(N2CCOCC2)nc1)c1ccc(Cl)cc1 | -73*
N/C(=N\OC(=O)C12CC3CC(CC(C3)C1)C2)c1ccccn1 | -110*
CCOC(=O)c1cc2c(s1)-c1ccccc1CC2 | -97*
